# The list is not random: actives were taken first. Their share in the collection is about 19%.
# DT40 TDP1 CPT = DT40-hTDP1 cell growth loss with CPT | Potency, µM (doses to about 46.2 µM), for the others: top-dose activity change, negative = growth inhibition, usual class: inhibitors | chicken DT40 Tdp1-/-;hTDP1 cells + 20 nM CPT, ATP luminescence, 48 h | 420,000 compounds, 12% hits; note: potency is the fitted concentration of half-maximal effect; nearly all actives have a fitted effect of over 55% in size
#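 Chicken DT40 Tdp1-/- cells complemented with human TDP1, 400 cells/well, exposed to compounds plus 20 nM camptothecin for at least 48 h at 37 C; viability read as ATP content by CellTiter-Glo luminescence.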
# HT1080 IDH1KD tx = kills HT-1080 cells with IDH1 knockdown; Potency, µM (series often up to 46.1 µM), for inactives: at the top dose activity, negative = toxicity, most hits filed as cytotoxic; HT-1080 IDH1 knockdown viability, ATP luminescence, 48 h; 360,000 compounds, 2% hits;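 note: potency is the fitted concentration of half-maximal effect; 0% = DMSO wells and -100% = cell-free medium wells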
#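 Using the IDH1-knockdown HT-1080 line run in the same batch and compound series as the NT line, viability after 48 h at 37 °C was determined by CellTiter-Glo luminescence and expressed as % activity.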
# IL1B secr inh = inhibitors of inflammasome signaling (IL-1 beta secretion) | THP-1 LPS/ATP IL-1B secretion, AlphaLISA, 16 h; active compounds read low | activity change, % at 57.5 µM | 360,000 compounds, 4.7% hits; in the data active = activity change below about -50%; inconclusive = mostly about -30% to -49%
#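 Secreted IL-1B measured by AlphaLISA bead assay after 16 h compound exposure of THP-1 cells; compounds (final up to 57.5 uM) added 1 h before LPS (250 ng/mL) and ATP (1.25 mM) stimulation; lower signal means less secretion.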
# DT40 TDP1 no CPT = qHTS for Inhibitors of human tyrosyl-DNA phosphodiesterase 1 (TDP1): qHTS in cells in absence of CPT | 420,000 compounds, 15% hits | AID 686978, 2013 | DT40 Tdp1-/- hTDP1 cells, no CPT, ATP luminescence, 48 h | Potency, µM (doses to about 46.2 µM), without a hit: top-dose activity change, negative = growth inhibition, most hits filed as inhibitors; note: potency is the fitted concentration of half-maximal effect; nearly all actives have a fitted effect of over 55% in size
#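 Stably hTDP1-transfected Tdp1-null chicken DT40 cells were treated with library compounds minus camptothecin and grown for at least 48 hr at 37 °C, after which cellular ATP was quantified by luminescence.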
# uPA generation = blocks generation of uPA at the cell surface. Potency, µM (series often up to 38.3 µM), without a hit: at the top dose activity change, negative = inhibition, usual class: inhibitors. cell surface uPA generation assay, qHTS. 330,000 compounds, 0.31% hits; active = well fitted inhibition curve with a large enough effect; inconclusive = small, poorly fitted or top-dose-only effect; inactive = no such curve, though single readings can be large or run the other way; tested in mouse RAW 264.7 cells; note: potency is the fitted concentration of half-maximal effect; nearly all actives have a fitted effect of over 55% in size
# HT1080-NT tox = kills 2HG-producing HT-1080-NT fibrosarcoma cells | HT-1080-NT fibrosarcoma viability, CellTiter-Glo ATP luminescence, 48 h | Potency, µM (doses to about 46.1 µM), without a hit: at the top dose activity, negative = less viability, hits mostly cytotoxic | 360,000 compounds, 1.6% hits;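 note: NT is the 2HG producing partner of a matched IDH1 knockdown line; potency is the fitted concentration of half-maximal effect; 0% = DMSO-treated cells and -100% = media-only wells without cells; nearly all actives have a fitted effect of over 55% in size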
#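 Viability of the 2HG-overproducing fibrosarcoma line after 48 hours of compound exposure at 37 degrees C was determined by luminescence with CellTiter-Glo, and concentration-effect curves were then fitted and categorized.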
# * marks the source's active call; other numbers are inactive results; ? = inconclusive; · = no result shown; ! = not active in a repeat; [ ] = remark or other dose. Unless noted, calls come from the whole dose curve; as a rule, active = well fitted curve in the direction sought with a large enough effect; inconclusive = small, poorly fitted or top-dose-only effect, or another doubt; inactive = no such curve, though single readings can be large; an effect the other way counts as inactive or inconclusive. Unless noted, % is set by controls: 0 for no effect and ±100 for the full control effect.
SMILES,DT40 TDP1 CPT,HT1080 IDH1KD tx,IL1B secr inh,DT40 TDP1 no CPT,uPA generation,HT1080-NT tox
C=Cc1ccc(Cn2c(=O)n(-c3ccc(C)cc3)c(=O)c3c2c2cc(OC)ccc2n3C)cc1,?,·,·,25.9µM*,·,·
O=C(CN1C(=O)C(=O)c2ccccc21)NC1CCCCC1,25.9µM*,-0.2%,2.4,23.1µM*,-8.3%,5.4%
O=C(Nc1nc2ccccc2n1CCN1CCOCC1)c1cn(-c2ccccc2)nc1-c1ccccc1,18.4µM*,?,60.1,18.4µM*,0.9%,?
O=C(O)c1ccc(-n2c(/C=C/c3cccc([N+](=O)[O-])c3)nc3ccccc3c2=O)cc1,4.3%,-3.1%,-9.1,?,-2.4%,10.1%
CCN(C(=O)CSc1nc2cc(C(=O)OC)ccc2c(=O)n1Cc1ccco1)c1cccc(C)c1,20.6µM*,-20.8%,17.5,?,-3.1%,-14.5%
C=CCn1c(C)cc(-c2csc(NC(=O)C3=COCCO3)n2)c1C,?,5.9%,-14.9,?,0.4%,2.5%
Cc1ccc(C)c(Cn2c(=O)n(Cc3ccc4c(c3)OCO4)c(=O)c3oc4ccccc4c32)c1,-6.3%,·,·,-12.7%,·,·
COC(=O)CNc1cc(S(=O)(=O)N2CCCCC2)ccc1Oc1ccc(C(=O)OC)cc1,?,-20.8%,3.9,?,-0.5%,-9.3%
CCNC(=O)CC1C(=O)N(c2ccc(F)cc2)C(=O)N1CCOC (configuration not stated),6.7%,·,·,-1.3%,·,·
CC(=O)c1cccc(OC(=O)c2cc(S(=O)(=O)N3CCOCC3)ccc2N2CCCC2)c1,?,-0.6%,-5.6,?,-5.1%,-3.5%
CC(C)Nc1nc(Oc2ccc(Cl)cc2)cc(C(F)(F)F)n1,-17.5%,-5.0%,20.7,4.1%,6.0%,-1.5%
CC(NC(=O)Nc1nnc(C(F)(F)F)s1)(C(F)(F)F)C(F)(F)F,4.11µM*,3.26µM*,-61.7*,5.17µM*,-15.7%,7.31µM*
Cc1cc(C)c([N+](=O)[O-])cc1NC(=O)CCSc1ccccc1Cl,?,-1.0%,8.2,14.6µM*,-5.4%,-4.2%
O=C(Nc1ccc(Cl)c([N+](=O)[O-])c1)ONC1=NCCCCC1,?,-21.9%,-53.5*,13µM*,-1.5%,-2.8%
O=C(c1cc(C2CC2)nn1-c1ccccc1)N1CCN(S(=O)(=O)c2c(F)cccc2F)CC1,?,5.7%,-0.4,-15.2%,-0.6%,-0.7%
COc1ccccc1OCCSc1nc2ccc([N+](=O)[O-])cc2s1,?,-12.1%,-15.7,?,6.1%,-4.8%
CCc1ccc(C(=O)c2cn(CC(=O)Nc3cccc(OC)c3)c3cc4c(cc3c2=O)OCO4)cc1,-11.8%,·,·,?,·,·
CC(=O)c1cccc(NC(=O)NC(C)c2ccc3c(c2)OCO3)c1 (configuration not stated),-0.5%,13.1%,?,7.5%,3.8%,17.8%
CCOC(=O)c1ccc(NC(=O)N2CCN(c3cccc(OC)c3)CC2)cc1,?,11.7%,0.0,18.4µM*,-4.6%,-4.2%
CCN(CC(=O)Nc1c(F)cccc1F)C(=O)C1CCN(c2ncnc3sc(C)c(C)c23)CC1,20.6µM*,-10.7%,-17.0,18.4µM*,-3.8%,-13.6%
CCCN1CCC(=O)N([C@H](CSc2ccc(C)cc2)c2ccccc2)CC1,16.4µM*,-4.4%,-29.7,8.2µM*,?,-1.7%
COP(=O)(OC)C(NC(=O)Nc1ccccc1)c1ccccc1 (configuration not stated),6.2%,10.4%,0.8,28.3%,3.3%,15.9%
C/C(=N\NC(=S)NCc1ccccc1)c1ccc2c(c1)OCCO2,16.4µM*,-12.8%,16.2,23.1µM*,11.7%,-8.5%
COc1ccc(OC)c(NC(=O)C2(C)CCN2Cc2cccc(OC)c2OC)c1 (configuration not stated),?,?,-15.6,14.6µM*,·,?
Cc1c(N=Cc2cccnc2)c(=O)n(-c2ccccc2)n1C,-5.4%,14.5%,19.7,-5.8%,-0.8%,14.7%
SMILES,DT40 TDP1 CPT,HT1080 IDH1KD tx,IL1B secr inh,DT40 TDP1 no CPT,uPA generation,HT1080-NT tox
CC(=O)c1ccc(N2CCN(C(=O)Nc3ccc(Cl)cc3)CC2)cc1,?,-19.6%,-9.3,10.3µM*,·,-21.5%
Cc1ccc2c(C)c(C(=O)NCC(c3ccc(Cl)cc3)N3CCOCC3)oc2c1 (configuration not stated),14.6µM*,·,·,11.6µM*,·,·
CCOc1ccc(-c2nonc2NC(=O)c2oc3cc(C)ccc3c2C)cc1,23.1µM*,·,·,?,·,·
O=S(=O)(c1ccccc1)N1CCC2(CC1)CO2,?,-20.5%,-7.6,-19.5%,-5.3%,-21.8%
O=C(CN1CCCCC1)N1N=C(c2cccs2)CC1c1cccs1 (configuration not stated),-13.9%,-2.1%,0.0,-1.1%,6.0%,5.6%
COc1cccc(C(=S)N2CCOCC2)c1OS(=O)(=O)c1ccc(Cl)cc1,?,-0.7%,38.4,?,0.1%,-1.8%
N#CC1=C(N)N2C(=C(C#N)C1c1cccc(Br)c1)Nc1ccccc12 (configuration not stated),3.66µM*,?,-118.6*,3.26µM*,0.7%,?
Cc1ccc(Cl)cc1NC(=S)NCc1cccn1C,?,1.9%,-7.8,18.4µM*,-5.1%,-3.1%
O=c1[nH]c2nc(Br)[nH]c(=O)c2[nH]1,-1.7%,21.2%,15.7,-2.3%,3.8%,6.4%
Cc1cccc(CNc2cc(-c3ccccc3C)ncn2)c1,14.6µM*,·,·,6.51µM*,·,·
Cc1ccc(Cl)cc1NC(=O)CSc1nc2ccccc2c2nc(-c3ccccc3)nn12,-15.3%,·,·,-2.8%,·,·
C[C@H](CO)N1C[C@H](C)[C@@H](CN(C)C(=O)CN2CCOCC2)Oc2ncc(-c3cncnc3)cc2C1=O,-5.8%,13.7%,?,?,·,-8.9%
Cc1sc2c(c1C)c(=O)n(CCc1ccccc1)c(=O)n2Cc1cccc(F)c1,?,·,·,5.8µM*,·,·
CCCCC12CN3CC(C)(CN(C1)C3c1c(C)[nH]c(=O)[nH]c1=O)C2=O (configuration not stated),-0.4%,·,·,0.7%,·,·
COc1cccc(NC(=O)c2sc3nc4n(c(=O)c3c2C)CCC4)c1,?,-1.4%,-28.1,14.6µM*!,-19.3%,2.0%
COc1ccc(-c2ccc(C(=O)NCc3ccco3)c3occc23)c(C)c1,?,?,-53.2*,?,·,?
O=C(CNC(=O)c1ccc2ccccc2c1)NCc1ccccc1F,-22.0%,-0.9%,18.4,0.1%,0.4%,13.3%
COc1ccc(C(=O)N2CCN(c3ccccn3)CC2)cc1,-3.4%,-6.5%,-26.2,-7.9%,0.7%,1.6%

# Bioassay records (PubChem)
